In PubChem BioAssay (EPA / NIEHS) one finds AC50 and outcome data, which are given here for 30 molecules.

Molecules are shown by their SMILES. Where “and” joins values, the source holds several entries; their conditions need not be identical. Equal entries are not always repeated. Calls of active or inactive are those of the source. How the source made its calls: active means hit-call score of the fitted dose curve at least 0.9, where 1 is the maximum; inactive means score below 0.9.

As a reminder, the AC50 is the midpoint of the concentration-response curve, whichever way the signal moves.

Read-out in this assay: Cytochrome P450 (CYP1A2), CYP1A2 (gene 1544)
Put plainly: LTEA_HepaRG_CYP1A2: Life Technologies and Expression Analysis (LTEA) Assay for Cytochrome P450 (CYP1A2) using HepaRG (AID 2283479).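 On AC50: TaqMan qRT-PCR transcript level normalized to ACTB GAPDH and POLR2A.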 To be noted: mRNA level, 48 h; actives raise or lower the signal. The method, then: LTEA_HepaRG is a cell based, multiplexed-readout assay that uses HepaRG, a human liver cell line, with measurements taken at 48 hours after chemical dosing on a 96-well plate.LTEA_HepaRG_CYP1A2 is one of 102 assay component(s) measured in the LTEA HepaRG cell culture assay. It is a marker of NR mediated metabolism.Data from the assay component LTEA_HepaRG_CYP1A2 was analyzed into 1 endpoint. This assay endpoint, LTEA_HepaRG_CYP1A2, was analyzed with bidirectional fitting relative to DMSO as the negative control and baseline of activity. Using a type of inducible reporter, measures of mRNA induction for gain or loss-of-signal activity can be used to understand regulation of transcription factor activity. To generalize the intended target to other relatable targets, this assay endpoint is annotated to the cyp intended target family, where the subfamily is xenobiotic metabolism.
A total of 1060 chemcials from the ToxCast library were tested in eight-point concentration-response experiments. Cell culture and cytotoxicity assays were conducted at Thermo Fisher Scientific's Custom Services facility (Madison, WI). A single lot of human HepaRG cells (Thermo Fisher Scientific, Frederick, MD) was used for the cell culture experiments. 96-well format collagen type I coated plates of human HepaRG cells were prepared using established methods. Briefly, cryopreserved HepaRG cells were thawed, plated at a density of approximately 100,000 cells/well in HepaRG Thaw, Plate, and General Purpose media (HPRG770, Thermo Fisher Scientific), and incubated for 48 hours. 0.5% DMSO was selected as vehicle control to balance the requisite need of DMSO in HepaRG cultures to maintain differentiation (for example, baseline metabolism, proportions of hepatocytes vs. cholangiocytes), while enabling further hepatic receptor pathway activation (for example, PXR and CAR) in response to chemical exposure. 48 hours after plating, the culture medium was replaced with HepaRG Serum-Free Incudtion Media. Cells were exposed to each test chemical in duplicate and maintained in CO2 incubators for another 48 hours. Chemical plates were thawed to room temperature and 200x concentrations of treatment groups were prepared. 8-point conentration-reponse curves were made with the highest exposure at 100 uM, followed by half-log dilutions, all in 0.5% DMSO. Each test plate contained variouse controls, induction positive controls (1mM phenobarbital), cytotoxicity positive controls ([…] aflatoxin B1), vehicle controls (0.5% DMSO), and total lysis controls (0.5% DMSO). Cell morphology images were taken using an Essen IncuCyte FLR automated microscope, with six 96-well plates imaged in about 24 minutes. Images were captured and exported and JPEG files. Spent culture media was transfered to black-well plates for the LDH assay, and remaining media was sorted at -80 C for later use. Cells were treated with RLT buffer and frozen until shipped for gene expression analysis. Total RNA was isolated from the cell suspension in 75 uL of Buffer RLT (Qiagen, Germantown, MD 20874) by Quintiles/Expression Analysis (Durham, NC) using a custom isolation procedure. Total RNA from each plate well was transferred to a preamplification plate. Fluidigm's 96.96 Dynamic ArrayTM (Fluidigm, Amsterdam, the Netherlands) technology was used for gene expression analyses by quantitative reverse transcription polymerase chain reaction (qRT-PCR, performed by Quintiles/Expression Analysis, Durham, NC)89. Standard TaqManTM Assays (Applied Biosystems/ThermoFisher Scientific, Foster City, CA) were used to assess the expression of 93 genes selected based on their selectivity and sensitivity to important hepatic receptors known to be modulated by environmental chemicals; importance in human hepatocyte functionality; and hepatotoxicity. […]
`Oc1cccc2cccnc12`: the AC50 was 7.72 µM (active).
On the same count and under the same terms, the figure for `O=C(O)C(F)(F)C(F)(F)C(F)(F)C(F)(F)C(F)(F)C(F)(F)C(F)(F)C(F)(F)C(F)(F)C(F)(F)F` is 41.6 µM (active); for `O=C1C2(Cl)C3(Cl)C4(Cl)C(Cl)(Cl)C5(Cl)C3(Cl)C1(Cl)C5(Cl)C24Cl` (stereo not given) it is 8.79 µM (active).
As for `O=c1[nH]c(=O)[nH]c(=O)[nH]1`, the outcome was inactive.
As to `CC(=O)[O][Hg][c]1ccccc1`, the AC50 is 5 µM (active).
Same read-out and setting: the figure for `C=C(C)C(=O)[O][Sn]([CH2]CCC)([CH2]CCC)[CH2]CCC` is 0.471 µM (active).
As to `Cn1sc(Cl)cc1=O`, the outcome was inactive.
The same measure, in the same setting: the same measure for `Cc1ccccc1N`: “inactive”; for `NC(=O)O`: “inactive”.
On to `CCC(=O)C(CC(C)N(C)C)(c1ccccc1)c1ccccc1` (stereo not given), for which the AC50 is 36.2 µM (active).
Still for that read-out and setting: the figure for `O=[N+]([O-])c1ccc(O)c([N+](=O)[O-])c1` is 17.2 µM (active).
With `CCN1CCC2(CC1)COc1cc3c(cc12)N(C(=O)c1ccc(-c2ccc(-c4nnc(C)o4)cc2C)cc1)CC3`, the molecule was classed as inactive.
On to `C[C@]12CCC(=O)C[C@@H]1CC[C@@H]1[C@@H]2CC[C@]2(C)[C@@H](O)CC[C@@H]12`, for which the AC50 is 65.1 µM (active).
As for `CC12CC1(C)C(=O)N(c1cc(Cl)cc(Cl)c1)C2=O` (stereo not given), the half-maximal activity concentration (AC50) is 3.26 µM (active).
On to `CCOP(=S)(OCC)Oc1nc(Cl)c(Cl)cc1Cl`, for which the AC50 is 50 µM (active).
Turning to `COc1cc(-c2ccc(N)c(OC)c2)ccc1N`, the AC50 is 23.6 µM (active) and 25.8 µM (active).
As to `CC(C)(c1ccccc1)c1ccc(O)c(C(C)(C)c2ccccc2)c1`, the outcome was inactive.
On the same count and under the same terms, the same measure for `CC(C)(C)CC(C)(C)c1ccc(O)cc1`: “inactive”.
On to `CC(C)(OO)c1ccccc1`, for which the AC50 was 50 µM (active).
On the same count and under the same terms, the same measure for `CCC(C)(C)c1ccc(O)c(C(C)(C)CC)c1`: 80.4 µM (active).
As for `ClCC(Cl)CCl`, the call was inactive.
As for `ClC1(Cl)C2(Cl)C3(Cl)C4(Cl)C(Cl)(Cl)C5(Cl)C3(Cl)C1(Cl)C5(Cl)C24Cl` (stereo not given), the AC50 is 15.8 µM (active).
`O=C(O)C(F)(F)C(F)(F)C(F)(F)C(F)(F)C(F)(F)C(F)(F)F`: the outcome was inactive.
As to `CCOP(=S)(OCC)SCSP(=S)(OCC)OCC`, the AC50 is 50 µM (active).
For the molecule `CCCCCCCCc1ccc(O)cc1`, the outcome was inactive.
On the same count and under the same terms, the entry for `O=C(O)C(Cl)(Cl)Cl` is “inactive”.
As to `C=CC(=O)OCCCCCC(C)C`, the AC50 is 50 µM (active).
The same measure, in the same setting: the same measure for `O=C(Nc1ccc2[nH]ccc2c1)c1cc2cc(F)ccc2n1Cc1cccc(F)c1`: 12.5 µM (active).
Take `CC(C)(C)c1cc(O)ccc1O`: the molecule was classed as inactive.
With `CN(C)N=O`, the molecule was classed as inactive.
